Screening data deposited in PubChem BioAssay by National Center for Advancing Translational Sciences (NCATS).
Pf growth 48h – inhibits P. falciparum growth in the first generation, 48 h | Potency, µM (doses to about 28.7 µM), for inactives: at the top dose activity change, negative = inhibition, usual class: inhibitors | P. falciparum luciferase growth in erythrocytes, 48 h | 5.9% of 310,000 active; note: potency is the fitted concentration of half-maximal effect
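Erythrocytes infected with P. falciparum carrying an integrated firefly luciferase reporter (2% hematocrit, 0.1% parasitemia final) were exposed to compounds in RPMI 1640 with 0.5% Albumax at 37 C, 5% CO2. Growth inhibition was scored as reduced luminescence.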
HCV inh – inhibitors of hepatitis C virus infection | AID 651820 | Potency, µM (titrated, usually from 41.8 µM), without a hit: top-dose activity change, negative = inhibition, hits mostly inhibitors | 3.4% of 340,000 active | Huh7.5.1 HCVcc-Cre infection, luciferase reporter, 44 h; note: potency is the fitted concentration of half-maximal effect
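Cells (1,000/well) were plated 4 h before compound, then infected with HCVcc-Cre virus (~0.5 moi). After 44 h further culture, infection was read as luciferase luminescence following a 15 min substrate incubation at room temperature.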
Pf growth 96h – P. falciparum growth inhibition at 96 hour, primary screen for plastid delayed-death inhibitors | P. falciparum luciferase reporter growth, 96 h | Potency, µM (top dose mostly 28.7 µM), inactives show at the highest dose activity change, negative = inhibition, hits mostly inhibitors | 6.9% of 320,000 active; note: potency is the fitted concentration of half-maximal effect
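Erythrocytes infected with luciferase-expressing P. falciparum were dispensed at 2% hematocrit and 0.05% parasitemia (final), then incubated with compounds 96 hours at 37 C in 5% CO2. Luminescence after detection reagent addition reported growth.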
HCMV inh – inhibitors of human cytomegalovirus. HFF cells, HCMV-luciferase reporter, 72 h; active compounds read low. activity change, negative = inhibition, % at 57.5 µM. 4.5% of 410,000 active; in the data active = activity change below about -60%; inconclusive = no clear call, values can overlap the other calls; inactive = above about -39%
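Screen run at 2 compound doses on HFFs infected with reporter HCMV, MOI 1 PFU/cell. Luciferase activity from cell lysates at 72 h post infection gave inhibition relative to buffer-only and Salinomycin wells.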
The depositor's hits bear a star; ? = inconclusive; nt = no result shown; + = active, no number; [ ] = another dose, or the depositor's remark. An excerpt weighted towards active compounds, which were near 13% of everything screened. Unless noted, calls come from the whole dose curve; as a rule, active = well fitted inhibition curve with a large enough effect; inconclusive = small, poorly fitted or top-dose-only effect, or another doubt; inactive = no such curve, though single readings can be large or run the other way. % is set by controls: 0 for no effect and ±100 for the full control effect.

SMILES | Pf growth 48h | HCV inh | Pf growth 96h | HCMV inh
COc1ccc(-c2cc(C(=O)OCC(=O)c3cccc(OC)c3)c3cccc(Cl)c3n2)cc1 | nt | nt | nt | -17
Cc1sc2nc(C3CC3)nc(NCCNS(=O)(=O)c3ccccc3)c2c1C | 9.3µM* | ? | -12% | -32
Cc1[nH]c2ccccc2c1C(=O)COc1ccccc1 | -5% | 11% | 260% | 30
COc1ccc(N2CC(NC(=O)C(c3ccccc3)c3ccccc3)CC2=O)cc1OC (configuration not stated) | nt | nt | nt | 19
CCOC(=O)C1=C(c2ccccc2)O/C(=C(/C#N)C(F)(F)F)S1 | 9.3µM* | nt | nt | nt
COc1ccc(C2C(C#N)=C(SCC(=O)Nc3ccc(C)cc3)NC3=C2C(=O)CC(C)(C)C3)cc1 (configuration not stated) | 13µM* | -24% | ? | -30
Oc1nc(Nc2ccc(F)cc2)sc1/C=C1\C=Nc2ccccc21 | 13µM* | ? | ? | ?
CCN(CC)CCCNC(=O)c1cc(-c2ccccc2)c(N2CCCCC2)s1 | -25% | 6.3µM* | ? | -18
CC(C)C[C@@H](CN1CCCC1CN1C(=S)NC[C@@H]1Cc1ccc(O)cc1)N1C[C@H](Cc2ccc(O)cc2)N(CC2CCCCCC2)C1=S (some centres not stated) | nt | ? | nt | -90*
Cc1ccc(Cc2nc3ccccc3nc2SCC(=O)NCCc2ccccc2)cc1 | nt | nt | nt | 3
O=c1c2ccccc2[nH]c(=S)n1Cc1cccs1 | 8% | 10% | ? | -68*
O=C(Nc1cccc(C(=O)NC2CC2)c1)c1ccc(Cl)c(S(=O)(=O)N2CCOCC2)c1 | ? | ? | 13µM* | -22
Cc1cccc(Nc2ncnc3onc(-c4cccc(Cl)c4)c23)c1C | ? | 6% | 9.3µM* | -17
Cc1ccc(NC(=O)/C(=C\c2ccc([N+](=O)[O-])cc2)NC(=O)c2ccccc2)cc1 | ? | -23% | 5.2µM* | 25
C[C@H](CO)N1C[C@H](C)[C@@H](CN(C)Cc2cncnc2)Oc2cc(Br)ccc2S1(=O)=O | nt | nt | nt | -22
COc1ccc(CN2C(=O)C(CC(=O)NCCCCc3ccccc3)CC(C(=O)N(C(C)C)C(C)C)=C2C)cc1 (configuration not stated) | nt | nt | nt | 19
COc1cc(Cl)cc2c1Sc1ccccc1/C2=C/CCN(C)C | 12µM* | 4.5µM* | ? | nt
CC1=CC(C)(C)N(C(=O)CSc2nnc(N)s2)c2ccccc21 | -4% | 30% | -1% | -15
CN(C(=O)CSc1nc2ccc(NC(=O)c3ccccc3)cc2s1)c1ccccc1 | nt | nt | nt | -20
COc1cc(OC)cc(-c2c(-c3cccs3)c3cc(-c4cnc(OC)nc4)ccc3n2C)c1 | 1.9µM* | ? | 3.3µM* | -78*
COc1cccc(C(=O)Nc2nc(-c3ccncc3)cs2)c1 | 30% | -11% | -24% | ?
O=C1CCN(S(=O)(=O)c2ccccc2)CCN1CCOCc1ccc(C(F)(F)F)cc1 | -6% | 10µM* | -14% | -34
COc1ccc(CCNC(=O)c2cc3n(n2)CCCN(Cc2ccc(C)cc2)C3=O)cc1OC | nt | nt | nt | -8
CC(=O)Nc1c(C)nn(-c2ccccc2)c1N1CCC(C(=O)NCc2ccc(Cl)cc2)CC1 | nt | nt | nt | -23
CCCN1CCN(c2cc3c(cc2F)c(=O)c(S(=O)(=O)c2ccc(CC)cc2)cn3CC)CC1 | nt | nt | nt | -25
SMILES | Pf growth 48h | HCV inh | Pf growth 96h | HCMV inh
CCc1ccc(NC(=O)CC2C(=O)N(c3ccc(Cl)cc3)C(=O)N2Cc2cccs2)cc1 (configuration not stated) | nt | nt | nt | 42
COc1ccc(/C=C/C(=O)O)cc1S(=O)(=O)NCc1ccccc1 | 74% | 6% | 0% | 4
O=S(=O)(NCC(c1ccco1)S(=O)(=O)c1ccccc1)c1ccccc1 (configuration not stated) | nt | nt | nt | -12
O=C1CC(=O)Nc2cc(S(=O)(=O)Nc3cccc(Br)c3)ccc2N1 | nt | nt | nt | -13
Oc1ccccc1N=N/C(=N/Nc1ccccc1O)c1ccccc1 | 4.1µM* | 4%[8.37 µM] | 8.3µM* | 30
COC(=O)c1ccc(NC(=O)CSCc2ccccc2)cc1 | nt | -2% | 27% | nt
COc1ccccc1NC(=O)Nc1nc(CC(=O)N2CCN(c3ccccc3OC)CC2)cs1 | ? | 10µM* | ? | -11
O=Cc1c2c(cc3ccc(Cl)cc13)CCC2 | nt | nt | nt | 3
Cc1ccc(NC(=O)c2ccc(F)cc2)nc1 | -9% | 4% | 5.2µM* | -6
CC[n+]1ccc(C)c2cc(S(=O)C(F)(F)F)ccc21 (configuration not stated) | 3.7µM* | -21% | ? | nt
COc1cc(NC(=O)CSc2nc3ccccc3n2-c2ccccc2)c(C)cc1[N+](=O)[O-] | 12µM* | -20% | ? | -11
Cc1nc(C)c(C(=O)N/N=C/c2c[nH]c3ccccc23)s1 | -1% | 1% | nt | nt
Cc1ccc(NC(=O)c2cc(NC(=O)c3ccco3)ccc2N2CCOCC2)cc1 | -11% | 13µM* | -1% | 9
CN(Cc1ccccc1)c1nc(-c2ccc([N+](=O)[O-])cc2)nc2ccccc12 | 10% | -2% | ? | -40
CCOC(=O)C(NC(=O)c1cccc(Cl)c1)(Nc1sc2c(c1C(N)=O)CCC2)C(F)(F)F (configuration not stated) | ? | 13µM* | ? | -27
CCc1cc2c(cc3c(=O)n(CC(=O)NC4CCC(C)CC4)ncn32)s1 (configuration not stated) | nt | nt | nt | -31
O=C(N/N=C/c1sc(=O)n(-c2ccccc2)c1Cl)c1ccccc1 | ? | ? | 2.3µM* | -4
CC(Oc1ccc(Cl)cc1Cl)C(=O)NNC(=O)c1ccncc1 (configuration not stated) | 2% | 3% | 24% | 3
O=C(CNS(=O)(=O)c1cccs1)NCc1ccccc1 | ? | 19% | 0% | 13
COc1ccc(NC(=O)C2=C(C)Nc3ncnn3C2c2ccc(O)cc2)cc1 (configuration not stated) | nt | nt | nt | 7
CCC(C)Nc1nc2c(c(=O)n(C)c(=O)n2C)n1Cc1cccc(C)c1 (configuration not stated) | 15µM* | -11% | 74% | 5
CCN(C(=O)CN1C(=O)NC(c2ccccc2)(c2ccc(C)c(C)c2)C1=O)C1CCCCC1 (configuration not stated) | 6.6µM* | ? | 3.3µM* | 0
COc1ccc(OC)c(NC(=O)C(C)n2c(=O)cc(C)c3c(C)nn(-c4ccccc4)c32)c1 (configuration not stated) | nt | nt | nt | 1
NC(=O)NC(=O)CSc1nc2sc(-c3ccccc3)cc2c(=O)n1-c1ccccc1 | 17% | 1% | 39%[5.75 µM] | -70*
NS(=O)(=O)c1ccc(CCNC(=O)c2ccc3c(c2)N(Cc2ccccc2)CCS3)cc1 | ? | -12% | 111% | -64*
COc1cc(OC)c2nc(C)c3c(c2c1)N(c1ccc(O)cc1)CC3 | ? | ? | 13µM* | -103*
CCNC(=O)COc1ccc(C=O)cc1OC | 14% | 3% | -20% | -86*
CCC(c1nnnn1CS(=O)(=O)c1ccc(C)cc1)N1CCN(c2nc3ccccc3s2)CC1 (configuration not stated) | 8.3µM* | ? | 9% | -64*
O=C(CC1N=C2c3ccccc3N=C(SCc3ccccc3F)N2C1=O)NCc1ccc2c(c1)OCO2 (configuration not stated) | nt | nt | nt | 23
COc1ccc(CN2C(=O)N(c3ccc(F)cc3)C(=O)C2CC(=O)Nc2ccccc2)cc1 (configuration not stated) | nt | nt | nt | 3
